From PubChem BioAssay AID602475 (National Center for Advancing Translational Sciences (NCATS), 2012)
Records with an inconclusive call do not appear. Activity calls are given as the source filed them. Calls come from the whole dose curve; as a rule, active = well fitted inhibition curve with a large enough effect; inconclusive = small, poorly fitted or top-dose-only effect; inactive = no such curve, though single readings can be large or run the other way.

biological target: Luciferin 4-monooxygenase (Photinus pyralis) (UniProt P08659); assay: FLuc inhibitory activity for the follow-up compounds in a biochemical assay with an in-house formulation of detection reagent; conditions: purified FLuc, luminescence; series mostly up to 25.6 µM; activity change, negative = inhibition: at the top concentration
Sequence (P08659 whole entry, looked up): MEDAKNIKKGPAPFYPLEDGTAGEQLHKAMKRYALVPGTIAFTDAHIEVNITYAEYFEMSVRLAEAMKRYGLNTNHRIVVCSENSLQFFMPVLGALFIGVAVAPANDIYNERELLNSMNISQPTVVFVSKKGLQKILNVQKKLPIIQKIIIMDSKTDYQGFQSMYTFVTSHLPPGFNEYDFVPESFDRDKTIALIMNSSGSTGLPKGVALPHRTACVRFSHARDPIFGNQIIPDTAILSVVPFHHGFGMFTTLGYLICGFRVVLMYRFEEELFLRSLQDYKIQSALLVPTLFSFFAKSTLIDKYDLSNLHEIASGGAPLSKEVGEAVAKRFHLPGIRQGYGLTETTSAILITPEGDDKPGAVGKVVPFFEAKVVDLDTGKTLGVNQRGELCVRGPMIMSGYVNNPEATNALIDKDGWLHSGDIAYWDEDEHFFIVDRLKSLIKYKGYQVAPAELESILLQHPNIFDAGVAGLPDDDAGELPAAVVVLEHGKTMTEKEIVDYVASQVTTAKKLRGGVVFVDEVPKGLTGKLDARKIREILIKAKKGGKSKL
Text: NCGC Assay Overview: Firefly (Photinus pyralis) luciferase is one of the most commonly used transcriptional reporters. It is considered one of the more dynamically responsive reporters - that is, responsive to changes in reporter transcription - as it requires no post-translational modifications and is enzymatically active directly after protein synthesis (Wood, 1998). With no endogenous expression in mammalian cells and without the requirement of external excitation, it offers very little background signal, thus generally providing excellent signal to background for most assays. Previous profiling work to determine the prevalence of compounds that affect FLuc enzymatic activity (PubChem AID 411) identified that ~3% of the MLSMR library (then at ~72K) inhibited FLuc (Auld et al., 2008). […] Of the compounds identified in this profile that inhibited FLuc, 151 compounds were selected for further analysis, in an effort to better understand their mode of inhibiting FLuc. The assay described here was to determine the activity of the compounds in a FLuc assay that used an in-house formulation of detection reagent.
NCGC Assay Protocol Summary: Reagents: 300mM Tris-HCl, 300mM Trizma base, 300mM MgCl, 1% Triton-X100, 5mM DTT, 500uM Coenzyme A trilithium salt (Sigma #C3019),450uM ATP (Sigma #A7699), 1mM D-luciferin sodium salt monohydrate (Biosynth #L8240); 10nM P. pyralis luciferase (Sigma #L9506) Control compounds used were two known firefly luciferase inhibitors (3-(5-(3-chlorophenyl)-1,2,4-oxadiazol-3-yl)benzoic acid and 5-(2-fluorophenyl)-3-phenyl-1,2,4-oxadiazole), and DMSO. Assay Summary: Six microliters of buffer containing firefly luciferase (final concentrations: 50mM Tris acetate, 10nM P. pyralis luciferase) are dispensed into each well of a Greiner white, solid-bottom 1536-well format plate using a flying reagent dispenser (FRD). These assay plates were then treated with 23nL of compound or DMSO using a Kalypsys pin tool, which allows for delivery of a 12-point intraplate titration of each compound to the assay plate (quantitative HTS), with final compound concentrations ranging from approximately ~25uM to 0.1nM. Three microliters of 3X in-house detection reagent was then delivered by FRD to each well (final concentrations in assay: 300mM Tris-HCl, 300mM Trizma base, 300mM MgCl, 1% Triton-X100, 5mM DTT, 500uM Coenzyme A trilithium salt, 450uM ATP, 1mM D-luciferin sodium salt monohydrate). Luciferase activity was then measured using a ViewLux CCD imager (PerkinElmer), with an average exposure time of 2-30 seconds (2X binning, medium/high gain).

| SMILES | activity change, negative = inhibition | Potency |
| --- | --- | --- |
| COc1ccc2nc(NC(=O)c3ccc(S(=O)(=O)N4CCCC(C)C4)cc3)sc2c1 (stereo not given) | -0.118% (inactive) | – |
| COc1ccc(C(=O)Nc2cccc(C(=O)O)c2)cc1S(=O)(=O)N1CCCC1 | -14% (inactive) | – |
| COc1ccc2nc(NC(=O)c3cccs3)sc2c1 | -2.15% (inactive) | – |
| COc1ccc2nc(NC(=O)CCc3ccc(OC)c(OC)c3)sc2c1 | -13.7% (inactive) | – |
| Cc1ccc2sc(-c3ccc(NC(=O)c4cc(-n5cnnc5)ccc4Cl)cc3)nc2c1 | 43.4% (inactive) | – |
| COc1ccc2nc(NC(=O)c3nc(S(=O)(=O)Cc4ccc(C)cc4)ncc3Cl)sc2c1 | -19.5% (inactive) | – |
| Nc1ccc(-c2nc3cc(N)ccc3s2)cc1 | – | 8.74 µM (active) |
| COc1ccc2nc(NC(=O)c3cnccn3)sc2c1 | – | 4.38 µM (active) |
| Cc1cccc(NS(=O)(=O)c2cccc(C(=O)Nc3cccc(C(=O)O)c3)c2)c1 | 8.12% (inactive) | – |
| CC(=O)Oc1ccc(C(=O)Nc2ccccc2C(=O)Nc2cccc(C(=O)O)c2)cc1 | -11.8% (inactive) | – |
| COc1ccc2nc(NC(=O)c3ccco3)sc2c1 | – | 6.94 µM (active) |
| COc1ccc(NS(=O)(=O)c2cccc(C(=O)Nc3ccccc3C(=O)O)c2)cc1 | -0.994% (inactive) | – |
| COc1ccc2nc(NC(=O)c3ccc([N+](=O)[O-])o3)sc2c1 | – | 9.8 µM (active) |
| O=C(Nc1ccccc1C(=O)O)c1cc(S(=O)(=O)Nc2cccc(F)c2)ccc1Cl | -17.3% (inactive) | – |
| Nc1ccc2nc(-c3ccccc3)sc2c1 | – | 2.19 µM (active) |
| Oc1ccc(-c2nc3ccccc3s2)c(O)c1 | -6.99% (inactive) | – |
| Cc1c(C)c2ccc(OCC(=O)Nc3ccccn3)c(C)c2oc1=O | – | 0.0874 µM (active) |
| COc1ccc2nc(NC(=O)C3CCN(S(=O)(=O)c4cccnc4)CC3)sc2c1 | 26.7% (inactive) | – |
| COc1ccc(CC(=O)Nc2ccc(-c3nc4ccccc4s3)c(C)c2)cc1 | – | 11 µM (active) |
| O=C(Nc1ccccc1C(=O)Nc1ccccc1C(=O)O)c1ccccc1 | -4.17% (inactive) | – |

| SMILES | activity change, negative = inhibition | Potency |
| --- | --- | --- |
| COc1cc(OC)cc(C(=O)Nc2ccccc2-c2nc3ccccc3s2)c1 | -6.18% (inactive) | – |
| COc1cccc(-c2nc3ccccc3s2)c1 | – | 7.79 µM (active) |
| CN(C)S(=O)(=O)c1ccc(C(=O)Nc2cccc(C(=O)O)c2)cc1 | -9.26% (inactive) | – |
| O=C(Nc1c(Cl)cc(Cl)cc1-c1nc2ccccc2s1)c1ccc(Br)o1 | – | 13.8 µM (active) |
| O=C(Nc1ccccc1C(=O)O)c1ccccc1 | -24% (inactive) | – |
| Cc1ccc(C(=O)Nc2cccc(C(=O)O)c2)cc1S(=O)(=O)N1CCCCC1 | -17.8% (inactive) | – |
| COc1ccccc1C(=O)Nc1ccc(C(=O)Nc2ccccc2C(=O)O)cc1 | -5.34% (inactive) | – |
| COc1ccc(-c2nc3ccccc3s2)cc1O | – | 2.46 µM (active) |
| Cc1ccc2sc(-c3ccc(N)cc3)nc2c1 | – | 6.19 µM (active) |
| O=C(O)c1ccc(NC(=O)c2ccccc2NC(=O)c2ccccc2Cl)cc1 | -9.72% (inactive) | – |
| COc1cc(OC)cc(C(=O)Nc2ccc(-c3nc4ccccc4s3)c(C)c2)c1 | -18.6% (inactive) | – |
| Cc1ccc(C(=O)Nc2ccc(C(=O)O)cc2)cc1S(=O)(=O)NCc1ccccc1 | -18.7% (inactive) | – |
| CCOC(=O)N1CCN(CC(=O)Nc2nc3ccc(OC)cc3s2)CC1 | 3.07% (inactive) | – |
| O=C(O)c1cccc(NC(=O)c2cccc(NC(=O)C3CCCO3)c2)c1 (stereo not given) | -14.9% (inactive) | – |
| O=C(O)c1ccccc1NC(=O)c1ccccc1Nc1ccccc1 | -3.26% (inactive) | – |
| O=C(O)c1cccc(NC(=O)c2cccc(S(=O)(=O)N3CCc4ccccc4C3)c2)c1 | -8.2% (inactive) | – |
| C/C(=N\NC(=O)c1ccccc1NC(=O)c1ccc(Cl)cc1)c1ccncc1 | – | 1.1 µM (active) |
| O=C(Nc1ccccc1C(=O)O)c1ccc(NC(=O)C2CCCCC2)cc1 | 3.23% (inactive) | – |
| Cc1c(NC(=O)c2cc(-n3cnnc3)ccc2Cl)cccc1-c1nc2ccccc2s1 | -8.49% (inactive) | – |
| COc1ccc2nc(NC(=O)Cc3cccs3)sc2c1 | -18.1% (inactive) | – |
